# What was measured:
# Experiment in all cases: DAPPL (digital affinity profiling via proximity ligation, sequencing); 10 mM Tris-HCl pH 7.5, 50 mM NaCl, 1 mM DTT, 4% glycerol, room temperature, 30 min; GST-TFs on glutathione beads, 16-mer random dsDNA library, 0.1% formaldehyde crosslink after washing; high values mean tight binding
# FEV = target: T1, FEV (Homo sapiens, UniProt Q99581 1-238); conditions: protein: recombinant; tags: N-terminal GST; dsDNA, one strand shown
# T1 sequence: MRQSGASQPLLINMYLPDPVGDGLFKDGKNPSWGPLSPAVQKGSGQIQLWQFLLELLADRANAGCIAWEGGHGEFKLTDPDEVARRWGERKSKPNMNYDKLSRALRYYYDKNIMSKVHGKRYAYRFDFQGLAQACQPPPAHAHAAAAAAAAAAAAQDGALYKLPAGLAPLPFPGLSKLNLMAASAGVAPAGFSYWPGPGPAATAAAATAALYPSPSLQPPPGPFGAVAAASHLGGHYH
# Summary of the method: (§1)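 Binding signal is each hexamer's read frequency for a factor divided by its frequency in the tag-only sample. The factors were GST-fused human transcription factors from yeast, captured on glutathione beads, DNA-barcoded and pooled with that sample. Pools were incubated with 200 nmole of a random double-stranded 16-mer DNA library in Tris/NaCl/DTT/glycerol buffer at room temperature for 30 min, then washed, crosslinked with 0.1% formaldehyde, proximity-ligated with BsaI/T4 ligase (1 h, 37 °C), PCR-amplified and sequenced on an Illumina NextSeq500.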
# ETV5 = ETV5 (Homo sapiens, UniProt P41161 1-510); conditions: protein: recombinant; tags: N-terminal GST; dsDNA, one strand shown
# ETV5, sequence (P41161 whole entry): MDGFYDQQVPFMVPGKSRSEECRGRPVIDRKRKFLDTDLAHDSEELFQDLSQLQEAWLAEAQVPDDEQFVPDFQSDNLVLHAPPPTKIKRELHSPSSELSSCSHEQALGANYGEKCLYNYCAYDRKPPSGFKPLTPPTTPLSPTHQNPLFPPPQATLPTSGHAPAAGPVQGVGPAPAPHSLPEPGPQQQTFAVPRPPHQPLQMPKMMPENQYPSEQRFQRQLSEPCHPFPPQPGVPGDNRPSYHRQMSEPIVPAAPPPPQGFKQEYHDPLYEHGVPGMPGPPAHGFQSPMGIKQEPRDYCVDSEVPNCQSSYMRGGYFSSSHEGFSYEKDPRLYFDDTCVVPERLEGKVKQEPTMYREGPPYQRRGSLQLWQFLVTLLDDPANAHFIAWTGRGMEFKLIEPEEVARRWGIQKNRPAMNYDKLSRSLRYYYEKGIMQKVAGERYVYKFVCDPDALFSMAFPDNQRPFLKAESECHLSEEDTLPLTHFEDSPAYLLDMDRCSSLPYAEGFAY
# Summary of the method: as §1
# HSF1 = HSF1 (Homo sapiens, UniProt Q00613 1-529); conditions: protein: recombinant; tags: N-terminal GST; chain copies: 3; dsDNA, one strand shown
# HSF1, sequence (Q00613 whole entry): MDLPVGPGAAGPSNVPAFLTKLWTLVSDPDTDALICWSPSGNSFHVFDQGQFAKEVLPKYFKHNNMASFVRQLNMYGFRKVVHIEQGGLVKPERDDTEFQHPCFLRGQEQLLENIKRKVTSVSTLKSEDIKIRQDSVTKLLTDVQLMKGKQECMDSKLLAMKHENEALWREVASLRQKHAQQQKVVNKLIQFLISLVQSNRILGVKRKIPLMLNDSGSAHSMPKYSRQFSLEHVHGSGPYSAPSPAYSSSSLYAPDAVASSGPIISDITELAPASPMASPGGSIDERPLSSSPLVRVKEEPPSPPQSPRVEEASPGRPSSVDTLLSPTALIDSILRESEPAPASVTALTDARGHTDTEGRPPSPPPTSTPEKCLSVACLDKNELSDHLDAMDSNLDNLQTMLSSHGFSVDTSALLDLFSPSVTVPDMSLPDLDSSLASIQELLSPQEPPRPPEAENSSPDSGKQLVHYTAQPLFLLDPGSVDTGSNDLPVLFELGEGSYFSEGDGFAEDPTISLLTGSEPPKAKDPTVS
# Summary of the method: as §1
# SPIC = target: T2, SPIC (Homo sapiens, UniProt Q8N5J4 1-248); conditions: protein: recombinant; tags: N-terminal GST; dsDNA, one strand shown
# T2 sequence: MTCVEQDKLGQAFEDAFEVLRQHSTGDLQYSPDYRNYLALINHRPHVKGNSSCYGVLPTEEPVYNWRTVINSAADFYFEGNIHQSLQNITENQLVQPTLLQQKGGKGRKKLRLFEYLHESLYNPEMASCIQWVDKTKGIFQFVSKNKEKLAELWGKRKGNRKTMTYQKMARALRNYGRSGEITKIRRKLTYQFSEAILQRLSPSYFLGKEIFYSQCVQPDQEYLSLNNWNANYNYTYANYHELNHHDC
# Summary of the method: as §1
# ELF4 = ELF4 (Homo sapiens, UniProt Q99607 1-663); conditions: protein: recombinant; tags: N-terminal GST; dsDNA, one strand shown
# ELF4, sequence (Q99607 whole entry): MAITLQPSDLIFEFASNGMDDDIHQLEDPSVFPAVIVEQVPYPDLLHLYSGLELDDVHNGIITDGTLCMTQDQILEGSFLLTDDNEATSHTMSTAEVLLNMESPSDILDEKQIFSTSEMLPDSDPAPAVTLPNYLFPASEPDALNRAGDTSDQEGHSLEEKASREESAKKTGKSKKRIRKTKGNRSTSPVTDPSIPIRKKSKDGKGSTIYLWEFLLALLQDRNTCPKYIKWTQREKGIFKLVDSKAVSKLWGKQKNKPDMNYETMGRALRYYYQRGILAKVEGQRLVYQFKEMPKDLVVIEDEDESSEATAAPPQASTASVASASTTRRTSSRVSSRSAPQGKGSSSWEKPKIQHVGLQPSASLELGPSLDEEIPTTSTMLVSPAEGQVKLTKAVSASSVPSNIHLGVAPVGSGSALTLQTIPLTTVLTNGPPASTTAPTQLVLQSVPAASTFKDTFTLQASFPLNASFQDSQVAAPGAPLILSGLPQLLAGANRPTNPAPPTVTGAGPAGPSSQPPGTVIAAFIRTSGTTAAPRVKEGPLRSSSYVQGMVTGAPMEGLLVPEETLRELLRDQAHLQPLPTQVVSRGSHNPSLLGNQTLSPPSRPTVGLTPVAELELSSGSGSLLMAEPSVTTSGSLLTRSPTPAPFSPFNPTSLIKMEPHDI
# Summary of the method: as §1
# ELK4 = target: T3, ELK4 (Homo sapiens, UniProt P28324-2 1-405); conditions: protein: recombinant; tags: N-terminal GST; dsDNA, one strand shown
# T3 sequence: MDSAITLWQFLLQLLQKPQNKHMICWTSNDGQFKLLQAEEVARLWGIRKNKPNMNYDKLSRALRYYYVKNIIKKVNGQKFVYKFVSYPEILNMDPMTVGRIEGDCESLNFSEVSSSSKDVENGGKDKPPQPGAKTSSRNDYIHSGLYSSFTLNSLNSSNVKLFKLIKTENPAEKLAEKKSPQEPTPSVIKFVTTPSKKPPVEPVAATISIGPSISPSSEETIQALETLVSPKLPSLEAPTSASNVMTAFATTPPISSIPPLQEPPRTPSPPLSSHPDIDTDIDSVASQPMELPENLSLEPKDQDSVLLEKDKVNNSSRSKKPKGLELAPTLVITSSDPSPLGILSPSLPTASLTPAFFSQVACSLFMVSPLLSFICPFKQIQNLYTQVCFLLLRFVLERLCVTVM
# Summary of the method: as §1
# ETV2 = target: T4, ETV2 (Homo sapiens, UniProt O00321 1-342); conditions: protein: recombinant; tags: N-terminal GST; dsDNA, one strand shown
# T4 sequence: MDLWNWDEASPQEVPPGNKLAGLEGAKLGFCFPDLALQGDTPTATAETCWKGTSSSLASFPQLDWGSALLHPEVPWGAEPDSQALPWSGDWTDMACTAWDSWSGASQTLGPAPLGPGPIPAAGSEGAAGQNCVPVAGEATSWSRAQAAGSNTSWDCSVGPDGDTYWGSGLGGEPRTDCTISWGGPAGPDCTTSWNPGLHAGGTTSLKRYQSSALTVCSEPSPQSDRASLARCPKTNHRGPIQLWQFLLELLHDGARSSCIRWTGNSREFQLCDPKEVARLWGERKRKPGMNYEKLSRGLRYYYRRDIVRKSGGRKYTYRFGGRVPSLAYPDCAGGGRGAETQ
# Summary of the method: as §1
# ELF3 = target: T5, ELF3 (Homo sapiens, UniProt P78545 1-371); conditions: protein: recombinant; tags: N-terminal GST; dsDNA, one strand shown
# T5 sequence: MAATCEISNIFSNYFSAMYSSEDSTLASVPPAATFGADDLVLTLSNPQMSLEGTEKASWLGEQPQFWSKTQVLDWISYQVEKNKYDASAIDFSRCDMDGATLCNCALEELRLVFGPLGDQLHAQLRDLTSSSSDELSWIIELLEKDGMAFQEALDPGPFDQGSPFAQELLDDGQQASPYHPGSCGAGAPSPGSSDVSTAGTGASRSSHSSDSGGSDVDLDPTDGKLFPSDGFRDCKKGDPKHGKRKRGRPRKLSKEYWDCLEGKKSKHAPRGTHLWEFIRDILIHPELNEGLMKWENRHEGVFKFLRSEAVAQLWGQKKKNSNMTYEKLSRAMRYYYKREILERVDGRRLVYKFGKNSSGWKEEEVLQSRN
# Summary of the method: as §1
# CRX = CRX (Homo sapiens, UniProt O43186 1-299); conditions: protein: recombinant; tags: N-terminal GST; dsDNA, one strand shown
# CRX, sequence (O43186 whole entry): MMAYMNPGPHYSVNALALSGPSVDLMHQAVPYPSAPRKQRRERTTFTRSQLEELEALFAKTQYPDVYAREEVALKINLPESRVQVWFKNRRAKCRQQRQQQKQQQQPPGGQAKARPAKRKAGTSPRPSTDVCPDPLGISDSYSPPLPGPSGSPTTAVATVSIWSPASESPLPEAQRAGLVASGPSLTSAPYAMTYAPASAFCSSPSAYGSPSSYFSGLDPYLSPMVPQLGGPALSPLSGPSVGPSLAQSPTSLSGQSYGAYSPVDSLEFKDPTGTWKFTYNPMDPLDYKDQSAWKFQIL
# Summary of the method: as §1
# ETV1 = ETV1 (Homo sapiens, UniProt P50549 1-477); conditions: protein: recombinant; tags: N-terminal GST; dsDNA, one strand shown
# ETV1, sequence (P50549 whole entry): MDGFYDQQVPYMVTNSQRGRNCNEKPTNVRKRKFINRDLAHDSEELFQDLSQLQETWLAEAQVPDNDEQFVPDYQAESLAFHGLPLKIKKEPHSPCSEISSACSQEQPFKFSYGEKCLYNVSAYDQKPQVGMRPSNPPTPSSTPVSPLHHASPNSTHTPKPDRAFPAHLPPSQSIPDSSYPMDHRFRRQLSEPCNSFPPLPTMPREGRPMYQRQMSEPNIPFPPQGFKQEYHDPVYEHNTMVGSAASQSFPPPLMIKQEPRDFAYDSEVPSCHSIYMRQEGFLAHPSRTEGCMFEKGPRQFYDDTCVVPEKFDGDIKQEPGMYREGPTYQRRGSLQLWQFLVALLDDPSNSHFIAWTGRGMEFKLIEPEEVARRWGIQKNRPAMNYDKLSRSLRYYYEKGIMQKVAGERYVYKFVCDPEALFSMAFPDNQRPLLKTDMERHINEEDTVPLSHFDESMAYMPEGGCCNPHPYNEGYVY
# Summary of the method: as §1
# ERF = target: T6, ERF (Homo sapiens, UniProt P50548 1-548); conditions: protein: recombinant; tags: N-terminal GST; dsDNA, one strand shown
# T6 sequence: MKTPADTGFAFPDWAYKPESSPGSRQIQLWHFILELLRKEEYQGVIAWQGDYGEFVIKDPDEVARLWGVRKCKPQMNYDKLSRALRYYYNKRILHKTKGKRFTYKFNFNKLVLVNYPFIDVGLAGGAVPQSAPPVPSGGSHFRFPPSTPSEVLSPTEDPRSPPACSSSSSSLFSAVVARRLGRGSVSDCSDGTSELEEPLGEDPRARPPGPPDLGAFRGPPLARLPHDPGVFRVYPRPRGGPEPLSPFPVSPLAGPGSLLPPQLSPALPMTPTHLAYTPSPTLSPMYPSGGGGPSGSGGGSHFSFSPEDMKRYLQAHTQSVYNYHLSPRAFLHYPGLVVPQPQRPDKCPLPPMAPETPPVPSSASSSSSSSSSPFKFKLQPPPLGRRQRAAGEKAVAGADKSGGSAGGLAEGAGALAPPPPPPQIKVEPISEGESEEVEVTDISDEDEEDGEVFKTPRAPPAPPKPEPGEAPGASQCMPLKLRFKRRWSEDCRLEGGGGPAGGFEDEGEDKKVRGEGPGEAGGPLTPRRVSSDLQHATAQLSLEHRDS
# Summary of the method: as §1
# ETV3L = target: T7, ETV3L (Homo sapiens, UniProt Q6ZN32 1-361); conditions: protein: recombinant; tags: N-terminal GST; dsDNA, one strand shown
# T7 sequence: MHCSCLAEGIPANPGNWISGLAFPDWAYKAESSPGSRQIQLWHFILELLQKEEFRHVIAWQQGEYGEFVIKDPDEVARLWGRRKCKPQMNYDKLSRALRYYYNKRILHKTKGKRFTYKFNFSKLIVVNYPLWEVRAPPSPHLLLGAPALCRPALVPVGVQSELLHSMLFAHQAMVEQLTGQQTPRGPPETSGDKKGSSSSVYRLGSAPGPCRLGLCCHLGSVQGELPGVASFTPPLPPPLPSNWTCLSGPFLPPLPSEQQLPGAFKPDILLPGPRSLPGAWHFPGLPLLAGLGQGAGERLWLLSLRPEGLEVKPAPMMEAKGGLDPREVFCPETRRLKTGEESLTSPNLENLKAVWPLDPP
# Summary of the method: as §1
# ETS2 = target: T8, ETS2 (Homo sapiens, UniProt P15036 1-469); conditions: protein: recombinant; tags: N-terminal GST; dsDNA, one strand shown
# T8 sequence: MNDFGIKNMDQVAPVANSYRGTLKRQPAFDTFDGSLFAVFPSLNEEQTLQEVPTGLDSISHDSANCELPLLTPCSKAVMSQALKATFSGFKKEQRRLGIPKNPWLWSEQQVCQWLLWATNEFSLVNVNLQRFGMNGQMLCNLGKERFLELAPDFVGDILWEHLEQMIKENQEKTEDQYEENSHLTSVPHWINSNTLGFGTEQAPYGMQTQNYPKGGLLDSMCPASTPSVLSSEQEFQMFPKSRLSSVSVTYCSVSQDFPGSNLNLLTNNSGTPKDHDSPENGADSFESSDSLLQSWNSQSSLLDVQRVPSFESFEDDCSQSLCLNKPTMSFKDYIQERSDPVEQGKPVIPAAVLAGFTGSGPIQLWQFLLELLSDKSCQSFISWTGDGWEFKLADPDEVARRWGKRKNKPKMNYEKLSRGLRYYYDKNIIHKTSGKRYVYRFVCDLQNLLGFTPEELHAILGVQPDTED
# Summary of the method: as §1
# SPDEF = target: T9, SPDEF (Homo sapiens, UniProt O95238 1-335); conditions: protein: recombinant; tags: N-terminal GST; dsDNA, one strand shown
# T9 sequence: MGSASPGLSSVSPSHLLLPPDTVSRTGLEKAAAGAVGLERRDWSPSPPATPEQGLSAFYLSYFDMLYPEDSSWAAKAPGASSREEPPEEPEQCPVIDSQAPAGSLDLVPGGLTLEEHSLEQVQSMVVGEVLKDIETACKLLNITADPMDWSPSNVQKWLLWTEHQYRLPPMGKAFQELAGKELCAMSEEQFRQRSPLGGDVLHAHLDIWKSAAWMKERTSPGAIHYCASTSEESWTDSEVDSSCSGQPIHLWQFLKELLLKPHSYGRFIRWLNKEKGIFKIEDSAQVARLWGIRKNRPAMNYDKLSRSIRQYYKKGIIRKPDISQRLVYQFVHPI
# Summary of the method: as §1
# ETV7 = target: T10, ETV7 (Homo sapiens, UniProt Q9Y603 1-341); conditions: protein: recombinant; tags: N-terminal GST; dsDNA, one strand shown
# T10 sequence: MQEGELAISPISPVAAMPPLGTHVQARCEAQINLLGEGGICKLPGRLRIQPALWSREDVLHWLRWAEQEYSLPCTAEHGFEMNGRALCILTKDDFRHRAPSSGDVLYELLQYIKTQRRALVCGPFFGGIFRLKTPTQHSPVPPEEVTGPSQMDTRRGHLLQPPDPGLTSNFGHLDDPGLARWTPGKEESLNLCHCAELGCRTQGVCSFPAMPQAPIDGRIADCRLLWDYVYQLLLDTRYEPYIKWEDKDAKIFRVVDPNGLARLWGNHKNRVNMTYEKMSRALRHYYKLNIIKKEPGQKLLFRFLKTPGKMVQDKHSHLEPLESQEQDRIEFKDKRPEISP
# Summary of the method: as §1
# ELF5 = target: T11, ELF5 (Homo sapiens, UniProt Q9UKW6-2 1-255); conditions: protein: recombinant; tags: N-terminal GST; dsDNA, one strand shown
# T11 sequence: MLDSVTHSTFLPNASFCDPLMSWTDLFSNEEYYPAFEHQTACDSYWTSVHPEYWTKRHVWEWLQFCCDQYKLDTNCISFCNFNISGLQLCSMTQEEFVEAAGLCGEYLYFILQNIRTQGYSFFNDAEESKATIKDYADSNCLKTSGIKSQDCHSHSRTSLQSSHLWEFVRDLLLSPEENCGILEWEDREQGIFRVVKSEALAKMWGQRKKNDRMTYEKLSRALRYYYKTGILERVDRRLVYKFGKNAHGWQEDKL
# Summary of the method: as §1
# ETV3 = target: T12, ETV3 (Homo sapiens, UniProt P41162-2 1-143); conditions: protein: recombinant; tags: N-terminal GST; dsDNA, one strand shown
# T12 sequence: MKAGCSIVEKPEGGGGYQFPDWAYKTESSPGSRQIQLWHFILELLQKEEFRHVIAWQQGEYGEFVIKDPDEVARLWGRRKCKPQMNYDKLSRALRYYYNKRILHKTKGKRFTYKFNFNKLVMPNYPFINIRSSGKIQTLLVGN
# Summary of the method: as §1
# ETV6 = ETV6 (Homo sapiens, UniProt P41212 1-452); conditions: protein: recombinant; tags: N-terminal GST; dsDNA, one strand shown
# ETV6, sequence (P41212 whole entry): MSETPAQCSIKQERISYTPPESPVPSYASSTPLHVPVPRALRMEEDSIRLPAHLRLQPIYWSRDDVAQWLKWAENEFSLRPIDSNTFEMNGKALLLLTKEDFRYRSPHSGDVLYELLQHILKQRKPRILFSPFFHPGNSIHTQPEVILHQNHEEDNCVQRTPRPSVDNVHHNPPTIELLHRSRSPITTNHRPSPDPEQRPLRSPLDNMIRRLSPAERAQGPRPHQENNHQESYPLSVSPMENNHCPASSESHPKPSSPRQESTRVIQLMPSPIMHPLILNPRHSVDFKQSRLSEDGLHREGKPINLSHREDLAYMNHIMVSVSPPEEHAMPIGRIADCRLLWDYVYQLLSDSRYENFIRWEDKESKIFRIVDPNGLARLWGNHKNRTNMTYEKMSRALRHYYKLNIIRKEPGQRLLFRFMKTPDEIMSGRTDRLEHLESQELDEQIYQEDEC
# Summary of the method: as §1
sequence,measurement,setting,value
TTCTAA,binding signal,FEV,"1.18 fold enrichment (6-mer frequency, TF over GST control)"
same,binding signal,ETV5,"1.22 fold enrichment (6-mer frequency, TF over GST control)"
same,binding signal,HSF1,"1.83 fold enrichment (6-mer frequency, TF over GST control)"
same,binding signal,SPIC,"1.13 fold enrichment (6-mer frequency, TF over GST control)"
same,binding signal,ELF4,"1.23 fold enrichment (6-mer frequency, TF over GST control)"
same,binding signal,ELK4,"1.22 fold enrichment (6-mer frequency, TF over GST control)"
same,binding signal,ETV2,"1.26 fold enrichment (6-mer frequency, TF over GST control)"
same,binding signal,ELF3,"1.04 fold enrichment (6-mer frequency, TF over GST control)"
same,binding signal,CRX,"1.84 fold enrichment (6-mer frequency, TF over GST control)"
same,binding signal,ETV1,"1.21 fold enrichment (6-mer frequency, TF over GST control)"
same,binding signal,ERF,"1.23 fold enrichment (6-mer frequency, TF over GST control)"
same,binding signal,ETV3L,"1.16 fold enrichment (6-mer frequency, TF over GST control)"
same,binding signal,ETS2,"1.26 fold enrichment (6-mer frequency, TF over GST control)"
same,binding signal,SPDEF,"1.22 fold enrichment (6-mer frequency, TF over GST control)"
same,binding signal,ETV7,"1.23 fold enrichment (6-mer frequency, TF over GST control)"
same,binding signal,ELF5,"1.17 fold enrichment (6-mer frequency, TF over GST control)"
same,binding signal,ETV3,"1.19 fold enrichment (6-mer frequency, TF over GST control)"
same,binding signal,ETV6,"1.24 fold enrichment (6-mer frequency, TF over GST control)"

# Reference: publication PMC7862700, “An all-to-all approach to the identification of sequence-specific readers for epigenetic DNA modifications on cytosine”
